Results published in PubChem BioAssay (NCATS).
Values joined by “and” are separate entries in the source; they are usually repeats but may differ in a detail not shown here. Equal entries are not always repeated. Records with an inconclusive call do not appear. Where a call stands in place of a potency, no number is given. Values without a mark were called inactive. Active and inactive are the calls of the source. Calls follow the shape of the dose curve; as a rule, active = well fitted curve in the direction sought with a large enough effect; inconclusive = small, poorly fitted or top-dose-only effect, or another doubt; inactive = no such curve, though single readings can be large; an effect the other way counts as inactive or inconclusive.

Legend:
[1] = target: Cellular tumor antigen p53 (Homo sapiens) (UniProt P04637); experiment: Primary qHTS for small molecule compounds that upregulate eGFP-tagged delta133p53alpha (in N-terminal) cells. (AID 2060322); details: NCI-H358 eGFP-delta133p53alpha fluorescence, 24 h; activation: stronger effect = higher value; also: nearly all actives have a fitted effect of over 75% in size; also: potency is read from the fitted curve at half-maximal effect; as to activation: series mostly up to about 56 µM
Procedure, shortened: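 NCI-H358 cells pre-induced 24 h with 10 ng/ml doxycycline to express N-terminal eGFP-delta133p53alpha, then dosed 24 h at 37C without doxycycline; fixed, Hoechst-stained, GFP intensity by laser scanning cytometry, normalized to DMSO (0%) and 57.5 uM 5-azacytidine (100%).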

[2] = target: Aldehyde dehydrogenase, mitochondrial (Homo sapiens) (UniProt P05091); experiment: qHTS for Inhibitors of the Aldehyde Dehydrogenase Family (ALDH2) Primary screen (AID 2061308); also: nearly all actives have a fitted effect of over 55% in size
[3] = target: Retinaldehyde dehydrogenase 3 (Homo sapiens) (UniProt P47895); experiment: qHTS for Inhibitors of the Aldehyde Dehydrogenase Family (ALDH1A3) Primary screen (AID 2061315)

Chain of Cellular tumor antigen p53 (Homo sapiens) (P04637 whole entry, looked up): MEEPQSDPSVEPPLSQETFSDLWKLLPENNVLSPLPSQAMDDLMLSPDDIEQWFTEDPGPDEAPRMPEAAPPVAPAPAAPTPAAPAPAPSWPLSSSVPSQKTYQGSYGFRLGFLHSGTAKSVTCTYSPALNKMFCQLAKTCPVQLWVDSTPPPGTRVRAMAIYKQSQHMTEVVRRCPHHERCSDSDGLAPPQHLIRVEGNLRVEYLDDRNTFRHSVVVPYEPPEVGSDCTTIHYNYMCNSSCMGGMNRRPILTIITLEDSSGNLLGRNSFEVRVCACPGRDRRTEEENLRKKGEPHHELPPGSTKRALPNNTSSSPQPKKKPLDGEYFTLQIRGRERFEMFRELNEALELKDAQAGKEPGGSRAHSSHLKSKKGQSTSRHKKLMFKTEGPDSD

Row | SMILES | activation [1] | Potency [2] | Potency [3] | activity change, negative = inhibition [2] | activity change, negative = inhibition [3] | Potency [1]
1 | CC(C)CC1(C(=O)OCc2ccc(O[C@@H]3O[C@H](CO)[C@@H](O)[C@H](O)[C@H]3O)cc2)CC(=O)OC(C(=O)O)CC(=O)OCC2OC(O1)C(OC(=O)/C=C/c1ccc(O)cc1)C(O)C2O (stereo not given in full) | 3.05% | inactive | inactive |  |  | 
2 | CCc1nn(CCO)c(CC)c1Oc1cc(C#N)cc(C#N)c1 | 11.9% | inactive | inactive |  |  | 
3 | OC[C@H]1O[C@@H](OCCc2ccccc2)[C@H](O)[C@@H](O)[C@@H]1O | -2.29% | inactive | inactive |  |  | 
4 | COc1cc(C(=O)OC(COCCC(C)C)CN2CCOCC2)cc(OC)c1OC (stereo not given) | 14.3% | inactive | inactive |  |  | 
5 | C=C1C2CCC3CC2(CC(O)C2(O)C1CC(OC1OC(CO)C(O)C(O)C1O)C2(C)C)CC3(C)O (stereo not given) | 19.6% | inactive | inactive |  |  | 
6 | CC1[C@@H](O)[C@@H](O)C2[C@]3(C)C(C[C@H]4OC(=O)[C@H](O)[C@]1(O)[C@@]24C)C(C)(O)C[C@H](O)[C@H]3O (stereo not given in full) | -16% | inactive | inactive |  |  | 
7 | C=C1C[C@]23C[C@H]1CC[C@H]2[C@@]12C=C[C@H](O)[C@@](C)(C(=O)O1)[C@H]2[C@@H]3C(=O)O | -28.2% | inactive | inactive |  |  | 
8 | COC(=O)C1=CO[C@@H](O[C@@H]2O[C@H](CO)[C@@H](O)[C@H](O)[C@H]2O)C2C1CC(O)C2C (stereo not given in full) | 2.29% | inactive | inactive |  |  | 
9 | O=C(O)Cc1cccc(-c2cc(CCCCCCc3ccc(O[C@H]4O[C@H](CO)[C@@H](O)[C@H](O)[C@@H]4O)c(-c4cccc(CC(=O)O)c4)c3)ccc2O[C@H]2O[C@H](CO)[C@@H](O)[C@H](O)[C@@H]2O)c1 | 4.33% |  |  | -4.79% [at 0.464 µM] | -13.7% [at 0.464 µM] | 
10 | CC1=CC(=O)CC(C)(C)C1/C=C/C(C)OC1OC(COC2OCC(O)C(O)C2O)C(O)C(O)C1O (stereo not given) | 8.93% | inactive | inactive |  |  | 
11 | COC1(CC(C)C)NC(=O)C(O)(Cc2ccccc2)NC1=O (stereo not given) | -16.8% | inactive | inactive |  |  | 
12 | C[C@@H]1O[C@@H](OC[C@H]2O[C@@H](OCc3ccccc3)[C@H](O)[C@@H](O)[C@@H]2O)[C@H](O)[C@H](O)[C@H]1O | 15.3% | inactive | inactive |  |  | 
13 | Nc1ncnc2c1ncn2CCNCCCCCO | -0.333% | inactive | inactive |  |  | 
14 | O=C1NC(Cc2ccccc2)C(=O)N2CCCC12 (stereo not given) | -16.8% | inactive | inactive |  |  | 
15 | CC(=O)OCC1OC(O[C@H]2CC[C@@]3(C)C(CC[C@]4(C)C3CC=C3[C@@H]5CC(C)(C)CC[C@]5(C(=O)O)CC[C@]34C)[C@]2(C)CO)C(O)C(O)C1OC1OC(C)C(O)C(OC2OCC(O)C(O)C2O)C1O (stereo not given in full) | -6.11% | inactive | inactive |  |  | 
16 | COc1c(O)cc2c(c1O)C(=O)O[C@H](C)[C@H]2O | -14.5% | inactive | inactive |  |  | 
17 | C=C1CC[C@@H]2[C@](C)(CO[C@@H]3O[C@H](CO)[C@@H](O)[C@H](O)[C@H]3O)[C@H](O)CC[C@@]2(C)[C@@H]1C/C=C1/C(=O)OC[C@H]1O | -8.93% | inactive | inactive |  |  | 
18 | Cc1ncc([N+](=O)[O-])n1CC(O)CN1CCOCC1 (stereo not given) | -11% | inactive | inactive |  |  | 
19 | C/C=C(\C)C(=O)O[C@H]1[C@@H](O[C@]2(COC(=O)CC(C)C)O[C@H](COC(=O)C(C)C)[C@@H](OC(C)=O)[C@@H]2O)O[C@H](COC(C)=O)[C@@H](O)[C@@H]1O | 10.7% | inactive | inactive |  |  | 
20 | CO[C@@H]1CC(OC2CCC3(C)C(CCC45CCC(C6=CC(=O)OC6)C(C)(CCC43)C5=O)C2)O[C@H](C)[C@@H]1O[C@@H]1O[C@H](CO[C@@H]2O[C@H](CO)[C@@H](O)[C@H](O)[C@H]2O)[C@@H](O)[C@H](O)[C@H]1O (stereo not given in full) | 1.53% | inactive | inactive |  |  | 
21 | C=C1[C@H](OC(C)=O)[C@H]2[C@@H](OC(C)=O)[C@](C)(OC(C)=O)C[C@]2(OC(C)=O)C(=O)[C@H](C)/C=C/C(C)(C)C(=O)[C@H](OC(=O)C(C)C)[C@H]1OC(C)=O | 2.29% | inactive | inactive |  |  | 
22 | COC1C2=C(COC2=O)C2(C)CCCC(C)(CO)C2C1OC(=O)c1ccccc1 (stereo not given) | -16% | inactive | inactive |  |  | 
23 | COc1ccc([C@H]2Cc3cccc(O)c3C(=O)O2)cc1 | 3.05% | inactive | inactive |  |  | 
24 | CC(C)[C@H]1CCC(CO)=C[C@@H]1/C=C(\CO)C(=O)O | -15.3% | inactive | inactive |  |  | 
25 | CC(=O)O[C@H]1C[C@H](OC(C)=O)[C@]2(C)[C@H](CC[C@@]34O[C@@H]3C3=C(C)C(=O)O[C@@H]3C[C@H]42)C1(C)C | 4.46% | inactive | inactive |  |  | 

Row | SMILES | activation [1] | Potency [2] | Potency [3] | activity change, negative = inhibition [2] | activity change, negative = inhibition [3] | Potency [1]
26 | O=C(Nc1ccccc1-c1cn2c(CN3CCNCC3)csc2n1)c1ccc2ccccc2n1 | 11% | inactive | inactive |  |  | 
27 | CCNC(=O)C1OC(n2cnc3c(N)nc(NCCc4ccc(CCC(=O)O)cc4)nc32)C(O)C1O (stereo not given) | -5.73% | inactive | inactive |  |  | 
28 | CC(C)=CCc1cc(O[C@@H]2O[C@H](CO[C@@H]3OC[C@](O)(CO)[C@H]3O)[C@@H](O)[C@H](O)[C@H]2O)ccc1O | 22.1% | inactive | inactive |  |  | 
29 | COC(=O)c1ccc(N2CCN(C)CC2)c(NC(=O)c2cccc(OC)c2)c1 | 9% | inactive | inactive |  |  | 
30 | CCN1C(C)(C)CC(Oc2ccc(C(=O)Nc3ccc(NC(=O)Nc4cc(C(C)(C)C)on4)cc3)nc2)CC1(C)C |  | inactive | inactive |  |  | 21.3 µM (active)
31 | CC(C)C1=CC2=CCC3[C@](C)(CCC[C@@]3(C)C(=O)O)C2CC1=O (stereo not given in full) | 8.93% | inactive | inactive |  |  | 
32 | O=C(CCCN1CC=C(n2c(=O)[nH]c3ccccc32)CC1)c1ccc(F)cc1 | 17.5% and 4.33% | inactive | inactive |  |  | 
33 | CC[C@H](C)[C@H](NC(=O)[C@H](Cc1ccc(O)cc1)NC(=O)[C@@H](N)C(C)C)C(=O)N[C@@H](Cc1cnc[nH]1)C(=O)N1CCC[C@H]1C(=O)N[C@@H](Cc1ccccc1)C(=O)O | 0.333% |  |  | 0.0903% [at 5.59 µM] | 1.7% [at 5.59 µM] | 
34 | COc1cc2c(cc1OC)N1C(=O)C[C@@]34C=CC[N@+]5([O-])CC[C@H]2[C@H](CC3)[C@@]145 | 5.36% | inactive | inactive |  |  | 
35 | CC[C@@H](O)C[C@@H]1C(C)=C[C@@H]2CCCC[C@@H]2[C@@]1(C)C(=O)O | -6.87% | inactive | inactive |  |  | 
36 | CC1CCC2C(C)(C)[C@@H](O)CC[C@]2(C)C12Cc1c(O)cc3c(c1O2)CN(C(CCC(=O)O)C(=O)O)C3=O (stereo not given in full) | 23.2% | inactive | inactive |  |  | 
37 | CCCC(=O)Nc1cccc(NC(=O)c2ccccc2Br)c1 | -11.7% | inactive | inactive |  |  | 
38 | C=C1C(=O)OC[C@H]2C(C(=O)O)=CC3CC(C)(C)C[C@@]132 (stereo not given in full) | 13.4% | inactive | inactive |  |  | 
39 | O=C(NCC(O)CO)c1ccncc1Nc1ccc(I)cc1F (stereo not given) | 19.6% | inactive | inactive |  |  | 
40 | CS(=O)(=O)c1ccc([C@H](CC2CCCC2)C(=O)Nc2nccs2)cc1 | -11.6% | inactive | inactive |  |  | 
41 | Cc1cc(O)cc(O[C@@H]2O[C@H](CO)[C@@H](O)[C@H](O)[C@H]2O)c1 | -6.11% | inactive | inactive |  |  | 
42 | C/C=C/C=C/[C@@H]1O[C@](O)([C@H](CC)C(=O)NC/C=C/C=C(\C)[C@@H](OC)[C@@H](C)C2OC(/C=C/C=C/C=C(\C)C(=O)c3c(O)cc[nH]c3=O)[C@H](O)[C@@H]2O)[C@H](O)[C@H](O)C1(C)C (stereo not given in full) | -1.79% | inactive | inactive |  |  | 
43 | CC(=O)O[C@@H]1[C@@H](O)[C@H](C)O[C@@H](O[C@H]2[C@@H]3C=CO[C@@H](O[C@@H]4O[C@H](CO)[C@@H](O)[C@H](O)[C@H]4OC(C)=O)[C@@H]3[C@@]3(CO)O[C@@H]23)[C@@H]1OC(=O)/C=C/c1ccc(O)cc1 | -17.6% | inactive | inactive |  |  | 
44 | C=C1CC[C@H]2[C@@](C)(CCC[C@@]2(C)C(=O)O)[C@@H]1CCC(C)CCO (stereo not given in full) | 9.16% | inactive | inactive |  |  | 
45 | CC(C)(C)NC(=O)[C@@H]1CN(Cc2cccnc2)CCN1C[C@@H](O)C[C@@H](Cc1ccccc1)C(=O)N[C@H]1c2ccccc2C[C@H]1O | -2.82% and 2.86% | inactive | inactive |  |  | 
46 | COC(=O)C1=CO[C@@H](O[C@@H]2O[C@H](CO)[C@@H](O)[C@H](O)[C@H]2O)[C@@H]2[C@@H](C(=O)O)CC[C@H]12 | -5.34% | inactive | inactive |  |  | 
47 | O=C(OC1C[C@H]2CC[C@@H](C1)[N+]21CCCC1)C(O)(c1ccccc1)c1ccccc1 (stereo not given in full) | 5.18% | inactive | inactive |  |  | 
48 | CC1(C)CC[C@]2(C(=O)O)CC[C@]3(C)C(=CCC4[C@@]5(C)C[C@H](O)[C@H](O[C@@H]6O[C@H](CO)[C@@H](O)[C@H](O)[C@H]6O)[C@@](C)(CO)C5[C@H](O)C[C@]43C)[C@@H]2C1 (stereo not given in full) | -13% | inactive | inactive |  |  | 
49 | C=CC(C)(C)c1[nH]c2ccccc2c1C[C@@H]1NC(=O)[C@H](Cc2c[nH]c3ccccc23)NC1=O | 6.25% | inactive | inactive |  |  | 
50 | C[C@@H]1CC2OC(=O)C3=C2C(CCC3O)[C@@]12C[C@@H](c1ccoc1)OC2=O (stereo not given in full) | -8.4% | inactive | inactive |  |  | 
